From PubChem
A selection: hits, their analogues and other compounds. The true share with any hit is near 2.8%.
POLK inh: inhibitors of human DNA polymerase kappa; actives 0.53% (n = 400,000); Potency, µM (doses to about 107 µM), hits mostly inhibitors; purified Pol kappa, fluorescent DNA synthesis assay, 10 min
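Kinetic fluorescence readout at 0 and 10 min followed reaction start with substrate at 50 nM final. Beforehand, enzyme (10 nM Pol kappa) stood 15 min with compound at room temperature; buffer-only wells were negative controls.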
Pol iota inh: inhibitors of human DNA polymerase iota; AID 588590; Q9UNA4; Potency, µM (top dose mostly 115 µM), hits mostly inhibitors; actives 1% (n = 390,000); Pol iota fluorescent replication assay, 10 min
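Fluorescent replication assay read twice, at 0 min and 10 min after adding 50 nM (final) substrate. Enzyme (10 nM) and compounds were first incubated 15 min at room temperature; enzyme-free buffer wells were negative controls.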
POLB inh: blocks human DNA polymerase beta activity | P06746 | Pol beta primer extension/strand displacement, fluorescence kinetic | Potency, µM (top dose mostly 114 µM), usual class: inhibitors | actives 1.3% (n = 340,000) | AID 485314
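Reaction started by 50 nM substrate onto compound-treated Pol beta (10 nM, 15 min preincubation, room temperature); plates read at 0 min and 10 min. Normalized concentration-effect data fitted by four-parameter Hill equation.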
WRN inhibitor: WRN helicase (human) inhibition | Q14191 | WRN helicase unwinding, fluorescent forked duplex, kinetic | Potency, µM (series often up to 114 µM), hits mostly inhibitors | actives 0.46% (n = 360,000); also: nearly all actives have a fitted effect of over 55% in size
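WRN at 20 nM final was preincubated with compound for 15 min at room temperature; reaction started with 100 nM forked duplex oligonucleotide carrying fluorophore and quencher plus 2 mM ATP (final). Unwinding followed kinetically by red fluorescence (ex 525/em 598 nm).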
Pol eta inh: blocks human DNA polymerase eta activity. recombinant Pol eta, fluorescent DNA replication assay. actives 1.2% (n = 390,000). AID 588591. Q9Y253. Potency, µM (titrated, usually from 114 µM), usual class: inhibitors
Target sequence (Q9Y253 whole entry, looked up): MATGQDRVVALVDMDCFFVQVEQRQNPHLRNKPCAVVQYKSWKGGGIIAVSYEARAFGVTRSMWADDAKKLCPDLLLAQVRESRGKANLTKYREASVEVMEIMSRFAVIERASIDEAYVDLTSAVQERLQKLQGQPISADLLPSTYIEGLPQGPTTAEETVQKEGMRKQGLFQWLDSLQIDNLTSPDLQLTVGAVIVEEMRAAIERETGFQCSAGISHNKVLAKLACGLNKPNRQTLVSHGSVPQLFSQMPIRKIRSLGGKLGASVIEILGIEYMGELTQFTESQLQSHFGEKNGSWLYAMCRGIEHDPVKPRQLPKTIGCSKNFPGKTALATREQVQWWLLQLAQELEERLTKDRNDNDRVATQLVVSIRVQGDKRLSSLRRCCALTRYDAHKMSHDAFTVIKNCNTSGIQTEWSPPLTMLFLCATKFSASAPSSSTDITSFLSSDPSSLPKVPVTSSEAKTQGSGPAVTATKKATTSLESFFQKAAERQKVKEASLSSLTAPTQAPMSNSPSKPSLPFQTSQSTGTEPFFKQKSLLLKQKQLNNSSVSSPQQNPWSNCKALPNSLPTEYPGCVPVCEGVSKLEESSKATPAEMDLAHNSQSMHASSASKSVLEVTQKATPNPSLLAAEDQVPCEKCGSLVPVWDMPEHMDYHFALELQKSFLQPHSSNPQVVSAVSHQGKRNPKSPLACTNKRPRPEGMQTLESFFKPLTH
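Pol eta at 10 nM preincubated with compounds 15 min at room temperature; reaction started with fluorescent substrate (50 nM final) and read kinetically at 0 and 10 min.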
PI5P4Ka inh: inhibitors of human PI5P4K alpha; AID 652105; P48426; PI5P4Kalpha enzyme, ADP-Glo luminescence, 60 min; hits give low values; max response, %; actives 1.2% (n = 330,000); active = max response of -50% or lower; inconclusive = between -30% and -50%; inactive = -30% or higher; also: value at the top dose of about 77 µM
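Luminescence from ADP-Glo served as readout of PI5P4Kalpha activity in a qHTS format. Reaction: enzyme, substrate, compound, ATP at 5 microM final, 60 min at RT.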
ADP-Glo counter: ADP-Glo luciferase interference, PI5P4K counter-screen; shares compounds with PI5P4Ka inh; ADP-Glo detection counter-screen, luciferase luminescence, no enzyme; Potency, µM (titrated, usually from 76.9 µM), actives largely listed as inhibitors; 1,100 tested, under 10 active; AID 743285
Of the large screens only hits and unclear results are named; the others gave an inactive call (follow-up assays come after a bar, where shown). Unless noted, calls follow the shape of the dose curve; as a rule, active = well fitted curve in the direction sought with a large enough effect; inconclusive = small, poorly fitted or top-dose-only effect, or another doubt; inactive = no such curve, though single readings can be large; an effect the other way counts as inactive or inconclusive.

Cn1c(=O)cc(SCC(=O)NCc2ccc(F)cc2)c2cc(Cl)ccc21	none (no result: WRN inhibitor, PI5P4Ka inh)
COc1ccccc1NC(=O)Nc1nc(CC(=O)Nc2cc(F)ccc2F)cs1	WRN inhibitor inconclusive, Pol eta inh inconclusive, PI5P4Ka inh -52 (no result: POLB inh) | ADP-Glo counter inactive
CN(C)c1ccc(/C=C/c2cc[n+](C)c3ccc4ccccc4c23)cc1	none (no result: POLB inh, WRN inhibitor, Pol eta inh, PI5P4Ka inh)
COc1ccc(OC)c(S(=O)(=O)NCCCn2ccnc2)c1	none
Cn1c(=O)c2[nH]c(-c3ccc(S(=O)(=O)O)cc3)nc2n(C)c1=O	PI5P4Ka inh -54 | ADP-Glo counter inactive
Cc1ccc(C)c2[nH]c(=O)c(CCNC(=O)c3ccc(S(=O)(=O)N4CCOCC4)cc3)cc12	POLB inh inconclusive, PI5P4Ka inh -57 | ADP-Glo counter inactive
COc1ccc(/C=C2/SC(=O)NC2=O)cc1	PI5P4Ka inh inconclusive
Cc1ccc(CNC(=O)CSc2ncccn2)cc1	POLK inh inconclusive, Pol iota inh inconclusive, PI5P4Ka inh inconclusive | ADP-Glo counter inactive
CC(=O)Nc1ccc(CNc2nc(NC(C)C)nc3cc(-c4ccccc4)sc23)cc1	none (no result: POLK inh, Pol iota inh, POLB inh, Pol eta inh, PI5P4Ka inh) | ADP-Glo counter inactive
CC1(C)CC(=O)C2=C(C1)c1c(ccc3ccccc13)NC2c1ccc(C(=O)O)cc1 (stereo not drawn)	none
Cc1ccc(CNC(=O)CCCCCn2c(=O)c3sccc3n(CC(=O)N(C)c3ccccc3)c2=O)cc1	Pol iota inh inconclusive (no result: WRN inhibitor, Pol eta inh, PI5P4Ka inh)
Cc1nnc(SCC(=O)Nc2sc3c(c2C(N)=O)CCC(C)C3)[nH]c1=O (stereo not drawn)	PI5P4Ka inh -53.6 (no result: POLB inh) | ADP-Glo counter inactive
O=C(Nc1cc(Br)c(O)c(Br)c1)c1cccc(NC(=O)c2ccco2)c1	POLB inh inconclusive, Pol eta inh inconclusive
Cc1ccc(S(=O)(=O)CCC(=O)OCC(=O)NCc2ccc(F)cc2)cc1	none (no result: POLK inh, Pol iota inh, POLB inh)
CCc1ccc(N2CSC3=C(C#N)C(c4cccs4)CC(=O)N3C2)cc1 (stereo not drawn)	POLK inh 79µM, Pol iota inh 11µM, POLB inh inconclusive, Pol eta inh inconclusive, PI5P4Ka inh -68 | ADP-Glo counter inactive
CCc1c(C)sc2c1CCN(C(=O)Nc1ccccc1Cl)C2c1ccc(OC)cc1 (stereo not drawn)	none (no result: WRN inhibitor, PI5P4Ka inh)
CSc1ncccc1C(=O)Nc1ccc(OC(F)(F)F)cc1	PI5P4Ka inh -58.3 | ADP-Glo counter inactive
O=C(COC(=O)Cc1ccc(Br)cc1)NC1CCCC1	none (no result: POLB inh)
COc1ccc(CNC(=O)CCS(=O)(=O)c2cc3c4c(c2)CCN4C(=O)CC3)cc1OC	none (no result: WRN inhibitor, PI5P4Ka inh)
O=C(Cc1cccs1)NCCc1csc(-c2ccccc2)n1	Pol iota inh inconclusive, WRN inhibitor inconclusive, Pol eta inh inconclusive, PI5P4Ka inh -60 | ADP-Glo counter inactive
COc1ccc(-c2csc(NC(=O)CSc3nc(C)cs3)n2)cc1	Pol eta inh inconclusive (no result: POLB inh)
COc1ccc(-c2nn(-c3ccccc3)cc2C(=O)NC(=S)Nc2cc(Cl)ccc2Cl)cc1	none
Cc1cc(S(=O)(=O)Nc2cccc(-c3ccc(N4CCOCC4)nn3)c2)c(C)cc1Cl	none (no result: WRN inhibitor, PI5P4Ka inh)
CN(C)C(=S)NCc1ccccc1	WRN inhibitor inconclusive, PI5P4Ka inh -54 | ADP-Glo counter inactive
CCOc1cc(/C=C2/C(=N)N3N=C(CC)SC3=NC2=O)ccc1OC(=O)c1ccco1	Pol iota inh inconclusive, WRN inhibitor inconclusive
CCC1=C(c2ccc(C)cc2)S(=O)(=O)N=C1N1CCC(C(=O)Nc2ccccc2F)CC1	none (no result: WRN inhibitor, Pol eta inh, PI5P4Ka inh)
Cc1[nH]nc2c1C(c1ccc(F)cc1)C(C#N)=C(N)O2 (stereo not drawn)	none
Cc1cccc(NC(c2ccc(O)cc2)c2ccc3ccc(C)nc3c2O)n1 (stereo not drawn)	PI5P4Ka inh -52 | ADP-Glo counter inactive
c1ccc(Cc2c(C3CCCCC3)nc3c4ccccc4ccn23)cc1	none (no result: POLK inh, Pol iota inh, POLB inh, Pol eta inh)
COc1ccc(Br)cc1C(=O)Nc1cccc(NC(=O)c2ccco2)c1	none | ADP-Glo counter inactive
COc1ccc(Cl)cc1S(=O)(=O)NCCCn1ccnc1	POLK inh inconclusive, Pol iota inh inconclusive | ADP-Glo counter inactive
